{"source": "paper PMC12136788", "binders": {"B1": {"name": "chr16:94664741:94664742:+_ENSMUSG00000040785_ENSMUST00000117648|mus_hu|mus_mus_mus_hu_False|8_68 (ssRNA)", "RNA": "GGGAGUUCUACAGUCCGACGAUCUGGUACUGAUCUUGGUAGCUGAUAUUCAGGAGAAAGGCUGGCCAAAGGUGUGUAUAUGCUGGUGUACUGGGGCAAACCUGGUAACACGUUUAUGUAUGCUGGCCGCUGGGUGAUGAUAUCCAACAGAGGAUUGAGCAUCA"}, "B2": {"name": "chrX:53596632:53596633:-_ENSG00000086758_ENST00000262854|hu_mus|FALSE|FALSE (ssRNA)", "RNA": "GGGAGUUCUACAGUCCGACGAUCGGCGUGCUUCUCUGUACUCUCAGCCAUAGCAAGCGCCCGUCCCAGGGCUGCUUUCACUUCAUUCACUAGGGCCACUUGAGCAUCUGUGCCACUCCCCGCAGCAGCCAGACUUGCAAGGAACAACAGAGGAUUGAGCAUCA"}, "B3": {"name": "chr12:39756943:39756944:-_ENSG00000139116_ENST00000544797|hu_mus|hu_hu_hu_mus_False|18_98 (ssRNA)", "RNA": "GGGAGUUCUACAGUCCGACGAUCGGUUUGGCUGUUACCCCCGAGGGAAUCCUGCAAGAGUCUUGUCAGCUUAGAGUCUCUGUAAGGGACAUGGGUGGCUCUCUUGCUCUUGUCCCCCAAGGCACUUAUUACAUUCCCAAGAGCCAACAGAGGAUUGAGCAUCA"}, "B4": {"name": "chr12:96663167:96663168:+_ENSG00000111145_ENST00000228741|hu_mus|FALSE|FALSE (ssRNA)", "RNA": "GGGAGUUCUACAGUCCGACGAUCUCUGGGUCCACAGGAGAAUCAUGGUAGUUGGAAGAAAAGGAAUCAACAGGCAGACUUACAGUCAUGGGAACAUUUCCAACCAGCGUUUAUAGUUUAAAGGUCGACAGAAGGUCAUCUUGUCAACAGAGGAUUGAGCAUCA"}, "B5": {"name": "chr7:75932113:75932114:+_ENSG00000106211_ENST00000248553|hu_hu|hu_hu_hu_mus_False|8_48 (ssRNA)", "RNA": "GGGAGUUCUACAGUCCGACGAUCCUGCGACCACUCAUCGGGCAACCGGGGCACCCCGAAAGCUUGAUCGAAGAGGCGGCUGUGUGCGUACCAGUCGUCCCGGAAUGGUUCCCAGCUCGGGCUCCGCAGCGAGAAGGAGGGCACCAACAGAGGAUUGAGCAUCA"}, "B6": {"name": "19974894_19982776_1293_CDS_ENSMUSG00000002428_ENSMUST00000002502|mouse|control|control (ssRNA)", "RNA": "GGGAGUUCUACAGUCCGACGAUCAAUGUACUGUACAGAAAUUUUUCUUCUCUUAGGGCAGACGCUAGACAGCUGCGACAGAGUACAGCUACUCUUCUCCGGAGUUCCUGAAAUACUGGGUUCUUCACCACACGUGGAUGACUCCAACAGAGGAUUGAGCAUCA"}, "B7": {"name": "chr1:151206805:151206806:+_ENSG00000143398_ENST00000349792|hu_hu|FALSE|FALSE (ssRNA)", "RNA": "GGGAGUUCUACAGUCCGACGAUCCUUCUCUCGCUCUUUCUGGGAAGCCCGCCGUUUGUAGGUUGAGCCUUUGAGGUCAUAUUUGAUAUGCAUUUUUACCGAUCUUGGUAAAAGAUUGUUCAUCACCACAAUCCGAAUGUUCUUCAACAGAGGAUUGAGCAUCA"}, "B8": {"name": "135118432_135118552_3022_ncRNA_ENSMUSG00000030795_ENSMUST00000128851|mouse|control|control (ssRNA)", "RNA": "GGGAGUUCUACAGUCCGACGAUCAUGAGCAAUACACUCAAGAUCUUUCUUGUAGUCCACACCUUCCUUCCCAGAUCUAGUUCCUAUAUAUUUGUCUGAGUACAUAUGUAGAAUUGCAUUGACAUCACUAUUUAAUAUAAAUAUCAACAGAGGAUUGAGCAUCA"}, "B9": {"name": "chr7:90019630:90019631:+_ENSMUSG00000057706_ENSMUST00000082237|mus_hu|motif|central (ssRNA)", "RNA": "GGGAGUUCUACAGUCCGACGAUCUAUAUCACUGAAUAGAAAAUAUGCUGGGUGAAGCAGAUCUAGAAGAUUUGUCUGAACCGGUAAAAUCUCCAUCCCAACAGAAUACUGUUCAAAACAUUACACAUUUUAUGGUUGUAAUUCCAACAGAGGAUUGAGCAUCA"}, "B10": {"name": "chr5:69964302:69964303:+_ENSMUSG00000029208_ENSMUST00000154728|mus_hu|FALSE|FALSE (ssRNA)", "RNA": "GGGAGUUCUACAGUCCGACGAUCUGCAGUCUGGUUUGUUCGUUGGCUGAAUAAACAUGGGAGCUGAGAGCUCUGGAGAAAUACAGCCAUUUACUGGCUGUGAAAUCUCAAGUUAACUACUCUAAAAUCGCUUCGAUUAUGAAACAACAGAGGAUUGAGCAUCA"}, "B11": {"name": "chr17:64801638:64801639:+_ENSG00000154229_ENST00000413366|hu_mus|hu_hu_hu_mus_False|28_88 (ssRNA)", "RNA": "GGGAGUUCUACAGUCCGACGAUCUAUAUAUAUAUAUACAUAUGUACACAUAUGUAGUAAAACCCUAGUUAAACGUGUAAAGUAGCCAUUCAUUUUUAAAAUUACAUCUACAUUUAAAAAUUAAUAUAUCUGAUAGAGUGCCAGCAACAGAGGAUUGAGCAUCA"}, "B12": {"name": "chr11:9468696:9468697:+_ENSG00000205339_ENST00000379719|hu_hu|FALSE|FALSE (ssRNA)", "RNA": "GGGAGUUCUACAGUCCGACGAUCCAUUAACAAUAAUGUGAAAAUUAGAAUUAUGAAUUCAAAAAGCAGUGAAGUCUGAAAAUUUAAAAAGUAGACUAGGUAUUAGGGGAUUAAAGGUAAAGGAAGACGAGAAUGUUUCUUUAACAACAGAGGAUUGAGCAUCA"}, "B13": {"name": "chr4:175231952:175231953:+_ENSG00000164118_ENST00000503780|hu_hu|motif|central (ssRNA)", "RNA": "GGGAGUUCUACAGUCCGACGAUCAUUCAGAAGGUCCAUGUCACUACAAGAAGCGUAGUCUUCACUAACUUCAUUAAACUCGGUAAAUUCAUCAUUCUUUUUAGACAAAAGCAUUUCUGUUUCAAGAAGAGUGACACGACUAAGCAACAGAGGAUUGAGCAUCA"}, "B14": {"name": "chr3:25639645:25639646:-_ENSG00000077097_ENST00000264331|hu_mus|FALSE|FALSE (ssRNA)", "RNA": "GGGAGUUCUACAGUCCGACGAUCAUCAGACAACACAUGACAUUUCAAUGAGUAAAAAAGAGCAUAAAACUGUAUGUGUAAGAACAAAAUGUUAAAAGGCCUACCACAAUAAUAAAAAACCAUCAAUUACAUCAUCACAUUAAACAACAGAGGAUUGAGCAUCA"}, "B15": {"name": "chr17:64801638:64801639:+_ENSG00000154229_ENST00000413366|hu_mus|hu_hu_hu_mus_False|78_98 (ssRNA)", "RNA": "B11 RNA with C38U, U42C, G43A, U44C, G53A, A60G, C62G, U114A"}, "B16": {"name": "chr1:84720644:84720645:-_ENSMUSG00000026219_ENSMUST00000027421|mus_hu|FALSE|FALSE (ssRNA)", "RNA": "GGGAGUUCUACAGUCCGACGAUCUGAAUUUUAAAUUAGAUCUUAACUGGAGAGAACAUGGGACAACAGAAGCCCAUGGGUAACGAAAAUUUGAGAACUGUGAGUUGUAUACAAAAAAAAAACUGUGAGCUGCACAGAUAAUAACAACAGAGGAUUGAGCAUCA"}, "B17": {"name": "chr1:95362928:95362929:-_ENSG00000117519_ENST00000538964|hu_hu|motif|central (ssRNA)", "RNA": "GGGAGUUCUACAGUCCGACGAUCAGACCACAUUUAGCAAUAAGCAUGAGUUUAGUCUUCCAUGUAGAAACCAGAUACACGGAACUGUAAAAAAAAAAAAAAAAAAAAAAAGUUUCCUAUUGUUUGAAAAUACCAGUUUAAUAUCAACAGAGGAUUGAGCAUCA"}, "B18": {"name": "chr17:64801638:64801639:+_ENSG00000154229_ENST00000413366|hu_mus|hu_hu_hu_mus_False|1_98 (ssRNA)", "RNA": "B11 RNA with C38U, U42C, G43A, U44C, G53A, U114A, A142C, G143A"}, "B19": {"name": "chr1:225611761:225611762:-_ENSG00000143815_ENST00000272163|hu_mus|hu_hu_hu_mus_True|1_18 (ssRNA)", "RNA": "GGGAGUUCUACAGUCCGACGAUCCCAGGCCAUCGGCCUCUGACCACUUCACCCUCAACAAACUUCCUACUUGGCAUUUUCUAAAAUUAGUCUGGCCGCGCUCCGGCGGGAACUCCAGACGGCUCCCGACAGUCACCCGCACAGCAACAGAGGAUUGAGCAUCA"}, "B20": {"name": "chr1:247070963:247070964:-_ENSG00000153207_ENST00000391829|hu_mus|motif|central (ssRNA)", "RNA": "GGGAGUUCUACAGUCCGACGAUCCUGAUUUGUCCUGUUGAUGUAACUCAGAGUAGAAAUGGCUACUCCCAAUGGGCUUACGGACUGGAAGCACAGGUGGCGCCCCUCUCUCAUCACUCUCUCUCUGAUGUGUGGUACUUCAGCCAACAGAGGAUUGAGCAUCA"}, "B21": {"name": "chr11:97025304:97025305:-_ENSMUSG00000001440_ENSMUST00000001479|mus_hu|FALSE|FALSE (ssRNA)", "RNA": "GGGAGUUCUACAGUCCGACGAUCAGCUACUACUCCAUCUGUGUGAUCCUCAUCUCCAGCAAUGUGGUCAAUGAAAGACAGAAUAAAUUCUACUCUGGGUUGUACCAGCAUCACAUCCGGGUGUACGUUCUCCUGAUCCCCCUUCAACAGAGGAUUGAGCAUCA"}, "B22": {"name": "chr2:25965407:25965408:-_ENSG00000143970_ENST00000336112|hu_hu|motif|central (ssRNA)", "RNA": "GGGAGUUCUACAGUCCGACGAUCCUGUGCUGCCUGAAUUAAAUCUCUGGCUAGGGUCUUUUCAUCAAAUGUUUGGCCUCGGGUGAACAGGUAAUUCUCCUUACUUAAAGUGGUUUGCUCAUUCAAUGGUAUCUCAGCCUUCACCAACAGAGGAUUGAGCAUCA"}}, "note": "Positions count from the first letter of the chain named. Over roughly 24,000 sequences, “enrichment r” has its median near 0.99; the highest 2% begin near 3.7. This is one part of a sample in which the highest values are shown more often than they occur."}
{"molecular_target": "T1, UNK ZnF1-3 (human, UniProt Q9C0B0 31-174)", "T1 sequence": "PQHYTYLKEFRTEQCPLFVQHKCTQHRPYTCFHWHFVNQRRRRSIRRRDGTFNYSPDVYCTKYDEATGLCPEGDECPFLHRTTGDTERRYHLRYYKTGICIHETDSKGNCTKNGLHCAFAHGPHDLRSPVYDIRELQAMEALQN", "assay": "nsRBNS (natural sequence RNA bind-n-seq); RBNS binding buffer (assumed for nsRBNS): 25 mM Tris pH 7.5, 150 mM KCl, 3 mM MgCl2, 0.01% Triton X-100, 500 ug/ml BSA, 20 U/ml SUPERase-In, 4 C; UNK is unkempt and MSI1 is Musashi-1; names of the RNAs are library labels; protein concentration not given here; high values mean tight binding", "units": {"binding signal": "enrichment R"}}
{"binder": "B1", "binding signal": 1.06}
{"binder": "B2", "binding signal": 1.52}
{"binder": "B3", "binding signal": 0.694}
{"binder": "B4", "binding signal": 1.6}
{"binder": "B5", "binding signal": 1.04}
{"binder": "B6", "binding signal": 0.756}
{"binder": "B7", "binding signal": 0.464}
{"binder": "B8", "binding signal": 1.78}
{"binder": "B9", "binding signal": 0.76}
{"binder": "B10", "binding signal": 0.663}
{"binder": "B11", "binding signal": 3.46}
{"binder": "B12", "binding signal": 5.89}
{"binder": "B13", "binding signal": 0.772}
{"binder": "B14", "binding signal": 1.63}
{"binder": "B15", "binding signal": 3.51}
{"binder": "B16", "binding signal": 5.25}
{"binder": "B17", "binding signal": 5.33}
{"binder": "B18", "binding signal": 4.56}
{"binder": "B19", "binding signal": 1.37}
{"binder": "B20", "binding signal": 1.02}
{"binder": "B21", "binding signal": 1.13}
{"binder": "B22", "binding signal": 0.753}
